Data from PubChem BioAssay AID493170 (National Center for Advancing Translational Sciences (NCATS), 2011).
Results filed as inconclusive are left out. Activity calls are given as the source filed them. Calls come from the whole dose curve; as a rule, active = well fitted inhibition curve with a large enough effect; inconclusive = small, poorly fitted or top-dose-only effect, or effect the other way; inactive = flat fitted curve, though single readings scatter.

Molecular target: Ubiquitin carboxyl-terminal hydrolase 2 (Homo sapiens) (UniProt O75604)
Sequence (O75604 whole entry, looked up): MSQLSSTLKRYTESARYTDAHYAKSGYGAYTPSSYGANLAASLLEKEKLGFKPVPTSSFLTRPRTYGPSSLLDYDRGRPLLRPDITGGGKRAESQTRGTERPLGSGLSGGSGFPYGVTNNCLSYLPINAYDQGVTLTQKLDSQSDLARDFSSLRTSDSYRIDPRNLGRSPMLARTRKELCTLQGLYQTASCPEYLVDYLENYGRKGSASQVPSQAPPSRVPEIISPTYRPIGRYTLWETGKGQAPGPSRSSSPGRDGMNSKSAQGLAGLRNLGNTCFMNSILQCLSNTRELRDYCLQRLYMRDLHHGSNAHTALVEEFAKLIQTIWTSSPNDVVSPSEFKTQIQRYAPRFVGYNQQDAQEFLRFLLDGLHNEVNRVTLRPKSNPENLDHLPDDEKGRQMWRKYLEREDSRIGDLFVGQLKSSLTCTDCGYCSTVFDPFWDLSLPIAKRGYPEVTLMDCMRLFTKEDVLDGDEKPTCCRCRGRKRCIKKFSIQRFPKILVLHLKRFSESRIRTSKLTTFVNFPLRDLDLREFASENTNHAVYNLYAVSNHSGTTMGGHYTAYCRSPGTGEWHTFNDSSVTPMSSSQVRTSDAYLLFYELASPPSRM
Experiment: Ub-rhodamine 110 based assay for inhibitors Ubiquitin-specific Protease USP2a; note: nearly all actives have a fitted effect of over 50% in size
Conditions: USP2a Ub-rhodamine110 cleavage, fluorescence; series mostly up to 38.3 µM; activity change, negative = inhibition: at the top concentration
How it was run: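 Kinetic fluorescence (485/531 nm) read each minute over 7 min after adding Ub-Rhod110 (150 nM final) to USP2a (5 nM final). The enzyme had 30 min RT exposure to compounds beforehand in Tris pH 8.0 buffer with CaCl2, CHAPS and beta-ME.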
% is set by controls: 0 for no effect and ±100 for the full control effect; potency is the fitted concentration of half-maximal effect.

Potency, active:
O=C(Nc1nc(-c2ccco2)c(-c2ccco2)s1)c1ccc(F)cc1F 10 µM, O=C(Cc1ccc(S(=O)(=O)N2CCOCC2)s1)Nc1nc2c(s1)CCCC2 6.31 µM, COc1cccc(-n2c(SCc3cc(=O)oc4cc(O)c(O)cc34)nc3ccccc3c2=O)c1 1.58 µM, Cc1cc(-c2csc(NC(=O)c3ccc(=O)[nH]c3)n2)c(C)n1Cc1ccccc1 12.6 µM, N#CCC(=O)Nc1ccc(C(=O)OCC(=O)NCc2ccc3c(c2)OCO3)cc1 10 µM, O=C(O)c1cccc(-n2cccc2/C=C2/NC(=O)N(c3ccc(Cl)cc3)C2=O)c1 4.47 µM, O=C(O)c1cccc2c1C(=O)c1ccc(-c3ccc(F)cc3OCc3ccccc3)cc1S2(=O)=O 11.2 µM, COc1ccc(/C=N\NC(=O)c2cc(O)c(O)c(O)c2)cc1COc1ccc(C(=O)OCC(C)C)cc1 2.82 µM, O=C(CN1C(=O)/C(=C2\SC(=S)N(CCS(=O)(=O)O)C2=O)c2ccccc21)Nc1cccc(Br)c1 5.62 µM, O=C(Cc1cccs1)Nc1ccc(S(=O)(=O)N2CCCCC2)cc1 7.94 µM, O=C1S/C(=C\C=C\c2ccco2)C(=O)N1c1ccc(O)cc1 8.91 µM

Activity change, negative = inhibition, inactive:
CCCCC(OC(=O)c1cc2occc2n1C)C(=O)NCC1CCCO1 (centres undefined) -5.56%, O=C(CCNc1cccc(Cl)c1)c1ccco1 10.6%, CCCCCCCCCCOC(=O)Cn1c(COc2ccccc2)[n+](C)c2ccccc21 -21.6%, O=C(COC(=O)c1ccc(F)c(S(=O)(=O)N2CCOCC2)c1)c1ccccc1 -0.0271%, Cc1ccc(NC(=O)CCC(=O)OC(C)C(=O)c2ccccc2)cc1 (centres undefined) -5.77%, CCCCCc1ccc(OCCOCCn2c[n+](C)c3ccccc32)c(CCCCC)c1 -4.31%, CC(C)(C)C1C=C(Sc2ccccc2)C(=O)O1 (centres undefined) -0.787%, C#CCOCCOCCOCCNc1nc(N2CCN(C(=O)CCCCCCCCCCNC(=O)Cn3cc(CCCCCN)nn3)CC2)nc(N2CCN(C(=O)CCCCCCCCCCNC(=O)[C@H](CO)n3cc(CCCCCN)nn3)CC2)n1 -12.4%, CC1=CC(C)(C)N(C(=O)c2ccccc2)c2ccccc21 -14.4%, O=C(/C=N/O)NCc1cccnc1 -8.44%, O=C(c1ccccc1)N1CCN(C2C3CC4CC(C3)CC2C4)CC1 (centres undefined) -3.77%, CCC1SC2=NC(C)=C(C(=O)OCCOC)C(c3ccc(C(=O)OC)cc3)N2C1=O (centres undefined) -8.2%, Cn1nnnc1Sc1ncnc2scc(-c3ccc4c(c3)OCO4)c12 -18.2%, O=C1CCCc2nc(N3CCN(c4ccccc4)CC3)ncc21 -18.7%, O=[N+]([O-])c1ccc(Sc2nnnn2-c2ccccc2)c(Cl)c1 -7.1%, C=CC[C@H](CC(=O)OC(C)(C)C)C(=O)OC[C@@H]1CCCN1C(=O)[C@H](CC=C)CC(=O)N[C@H](CO)Cc1ccccc1 0.806%, CC(=O)COc1ccc2c(-c3ccccc3)cc(=O)oc2c1 -12.9%, CCOc1ccccc1C(=O)Nc1nnc(C(C)C)s1 -14.6%, Cc1ccc(CNC(=O)CCNS(=O)(=O)c2ccc(C)cc2)cc1 -6.2%, O=C(COC(=O)/C=C/c1ccc(Cl)cc1)NC1CC1 2%, O=C(Nc1cccc(S(=O)(=O)N2CCCC2)c1)c1cncc(Br)c1 5.44%, O=C1OC[C@@H]2CCCN2C(=O)[C@@H](CC(=O)N(CCO)Cc2ccccc2)C/C=C\C[C@@H]1Cc1ccc(F)cc1 -2.99%, Oc1ccccc1/C=N/Nc1ncc(Br)cn1 1.75%, CC(C)(C)c1cc(Br)ccc1OCC(=O)Nc1ncn[nH]1 -0.347%, NC(=O)CC(NC(=O)Cc1ccc(Br)cc1)c1ccc(N2CCC(Cc3ccccc3)CC2)c([N+](=O)[O-])c1 (centres undefined) -3.24%, O=C(NC1CCCCC1)C(c1ccco1)N(Cc1ccco1)C(=O)c1ccco1 (centres undefined) -21.9%, COc1ccccc1N1CCN(c2cc(C)nc3nc(C)nn23)CC1 -3.98%, Oc1ccc(/C=N/NC(=S)N/N=C/c2ccc(O)cc2)cc1 -8.74%
